Bioassay records deposited in PubChem BioAssay by National Center for Advancing Translational Sciences (NCATS).
The full list was thinned out, with hits kept by preference.
LDHA block – blocks human lactate dehydrogenase A; actives 0.15% (n = 480,000); activity change, % (values are at about 110 or 230 µM); purified LDHA, NADH/diaphorase-resazurin fluorescence; active compounds read low; in the data active means activity change below about -30%; inconclusive means mostly about -25% to -30%;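 further: plate controls were DMSO wells for no effect and wells without enzyme for full effect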
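LDH5 2 nM; NADH 0.06 mM, pyruvate 0.2 mM; 200 mM Tris pH 7.4, EDTA, Tween-20; 5 min RT. Detection: diaphorase 0.133 mg/mL + resazurin 37 µM, fluorescence ex540/em590 at 0 and 20 min; normalized to enzyme-free and DMSO wells.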
Mito fusion yeast – mitochondrial division inhibition or fusion activation | AID 485298 | Potency, µM (doses to about 46.1 µM), for inactives: at the top dose growth rescue (activation), actives largely listed as activators | actives 0.23% (n = 320,000) | S. cerevisiae fusion-defective mutant growth rescue, CellTiterGlo 48 h; further: potency means the concentration at half of the fitted maximal effect; % of control where 0% means no effect; nearly all actives have a fitted effect of over 45% in size
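Yeast fusion mutant, YPEG (non-fermentable carbon), compound, 48 h at 37C non-permissive; CellTiterGlo added, 10 min RT, luminescence read. Rescued growth = division inhibition.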
ClpP mod – qHTS Assay for Activators of ClpP. purified B. subtilis ClpP, FRET peptide cleavage, 20 min. actives 1.9% (n = 340,000). Potency, µM (highest dose often 57.5 µM), without a hit: at the highest dose activity change, negative = active. ATP-dependent Clp protease proteolytic subunit (Bacillus subtilis (strain 168)), P80244; active means well fitted falling curve with a large enough effect; inconclusive means small, poorly fitted or top-dose-only effect; inactive means no such curve, though single readings can be large or run the other way; further: potency means the concentration at half of the fitted maximal effect; the source files actives as falling curves though it sought activators and does not explain the sign; nearly all actives have a fitted effect of over 65% in size
Target sequence (P80244 whole entry, looked up): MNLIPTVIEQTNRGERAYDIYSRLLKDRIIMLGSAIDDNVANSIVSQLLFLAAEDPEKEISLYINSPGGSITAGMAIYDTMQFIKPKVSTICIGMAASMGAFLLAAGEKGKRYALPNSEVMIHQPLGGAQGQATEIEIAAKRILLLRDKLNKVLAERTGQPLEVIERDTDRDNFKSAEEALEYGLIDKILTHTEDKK
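Buffer: 100 mM Tris/HCl pH8, 100 mM KCl, 0.05% low protease BSA, 2.5% glycerol, 0.01% Tween-20. ClpP 10 microg/mL final; 20 min RT; delta FRET normalized to ADEP and DMSO controls.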
RGS4 inhibitor – inhibitors of human regulator of G protein signaling 4; Transcreener GDP fluorescence polarization, RGS4-accelerated GTP hydrolysis; Potency, µM (series often up to 114 µM), inactives show at the top dose activity change, negative = inhibition, most hits filed as inhibitors; P49798; actives 0.039% (n = 390,000); AID 504845; further: potency means the concentration at half of the fitted maximal effect; on the % scale 0 is the no-effect control and ±100 the full control effect; nearly all actives have a fitted effect of over 75% in size
Target sequence (P49798 whole entry, looked up): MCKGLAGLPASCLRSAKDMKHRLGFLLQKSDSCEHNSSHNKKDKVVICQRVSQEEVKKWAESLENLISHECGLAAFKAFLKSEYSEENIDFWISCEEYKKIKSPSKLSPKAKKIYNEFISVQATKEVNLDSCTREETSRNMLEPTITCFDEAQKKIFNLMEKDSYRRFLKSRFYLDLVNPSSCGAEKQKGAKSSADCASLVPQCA
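MLSMR compounds (23 nl, pin-transferred) preincubated 10 min at room temperature with a 500nM (2x) first reagent, then RGS4 at 900nM (2x) plus Transcreener GDP mix added; fluorescence polarization (620/688 nm) read before and after 90 min at 30 °C.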
ASM inhibitor – human S-ASM enzyme inhibition; P17405; placental ASM, HMU-PC fluorogenic substrate, 60 min; Potency, µM (series often up to 57.5 µM), inactives show at the highest dose activity change, negative = inhibition, hits mostly inhibitors; actives 0.006% (n = 340,000); further: potency means the concentration at half of the fitted maximal effect
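Steps: dispense placental human ASM, pin compound, wait 10 min at room temperature, add HMU-PC0 substrate at 9 uM final, incubate 60 min at 37 °C, add stop solution raising pH to 10, read fluorescence.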
mIDH1 inhibitor – human IDH1 R132H inhibition; O75874; IDH1-R132H enzyme, NADPH consumption, diaphorase/resazurin fluorescence; Potency, µM (titrated, usually from 76.6 µM), without a hit: top-dose activity change, negative = inhibition, most hits filed as inhibitors; actives 0.093% (n = 390,000); further: potency means the concentration at half of the fitted maximal effect; on the % scale 0 is the no-effect control and ±100 the full control effect; nearly all actives have a fitted effect of over 65% in size
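IDH1-R132H (0.5 ug/mL) preincubated 30 min with compound, then NADPH (0.016 mM) and alpha-KG (2 mM) added; 80 min at RT, pH 7.5. Remaining NADPH coupled via diaphorase/resazurin to fluorescence (540/590 nm); concentration-response curves normalized to no-enzyme control.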
An asterisk follows results filed as active; ? = inconclusive; . = not tested or not shown; [ ] = another dose, or the depositor's remark. Unless noted, the call rests on the fitted dose curve; in most records, active means well fitted curve in the direction sought with a large enough effect; inconclusive means small, poorly fitted or top-dose-only effect, or another doubt; inactive means no such curve, though single readings can be large; an effect the other way counts as inactive or inconclusive.

SMILES | LDHA block | Mito fusion yeast | ClpP mod | RGS4 inhibitor | ASM inhibitor | mIDH1 inhibitor
O=C(C1CCCO1)N1CCN(C(=S)Nc2ccccc2C(F)(F)F)CC1 (stereo not given) | -6.9 | -0.6% | 1.6% | 10.6% | 5.4% | 9.1%
CCc1nnc(NC(=O)C2CCCN(c3nc(C)cc(C)n3)C2)s1 (stereo not given) | 0.9 | -4.4% | -8.4% | -8.8% | 2.0% | 0.2%
CC(C)OC(=O)CSc1nc(N)c(C#N)c(-c2ccco2)c1C#N | 0.9 | 4.8% | 20µM* | -10.9%[11.4 µM] | 11.4% | 1.1%
COc1ccc(NC(=O)c2cc3cc(Br)ccc3oc2=O)cc1 | -9.1 | . | . | . | . | .
Cc1ccc2cccc(SCC(=O)N3CCOCC3)c2n1 | -2.7 | -8.5% | 28.2µM* | 19.7% | 2.9% | 12.0%
Cc1nc2cc(NC(=O)c3cccc(OC(F)F)c3)ccc2o1 | -8.3 | . | . | . | . | .
N[n+]1cccc2ccccc21 | 11.1 | . | . | . | . | .
CCOc1ccc(-n2nc(CO)c(C(=O)NCCCc3ccccc3)n2)cc1 | -2.7 | . | 12.6µM* | 1.2% | . | -8.0%
O=C(OCC(=O)N1CCc2ccccc2C1)c1ccc(Cl)c([N+](=O)[O-])c1 | -8.7 | 4.0% | -2.3% | -10.8% | -2.5% | 0.0%
Cc1ccc(Cn2nc(C)c(NC(=O)Nc3cccc(F)c3)c2C)cc1 | 4.9 | . | . | . | . | .
CC1CCN(C2=C(NS(=O)(=O)c3ccccc3)C(=O)c3ccccc3C2=O)CC1 | 33.6 | ? | . | -33.7% | -7.9% | -1.4%
COc1ccc(C(C)(C)C)cc1NC(=O)CNc1cccc2ccccc12 | 16.3 | 0.4% | 11.2µM* | 5.6% | -19.1% | -1.4%
Cc1nnc(NC(=O)CSc2nc(N)c(NC(=O)c3cccs3)c(=O)[nH]2)s1 | 1.3 | -1.6% | . | -24.7% | 0.9% | -0.3%
O=C(CCCCCN1C(=O)[C@@H]2Cc3ccccc3CN2C1=O)Nc1cccc(F)c1 | -3.4 | 12.6µM* | 0.8% | -0.5%[11.4 µM] | -3.8% | -14.3%
COc1ccccc1-c1c(-c2ccc(OCC(=O)NN)cc2O)n[nH]c1C(F)(F)F | 0.6 | 0.2% | -5.5% | -6.8% | -0.8% | -21.0%
COc1ccc(-c2nc(CSCC(=O)Nc3cccc(F)c3)co2)cc1 | 0.6 | . | . | . | . | .
COc1ccc(-c2nc(CSCC(=O)NCCc3ccccc3)c(C)o2)cc1 | 1.5 | . | 31.6µM* | -9.6% | . | 23.4%
O=C(O)c1ccccc1S(=O)(=O)Cc1ccccc1 | -5.3 | 1.9% | -0.7% | 25.2% | 4.9% | 3.2%
CC1=C(c2ccc(C)cc2)S(=O)(=O)N(Cc2ccc(C(=O)Nc3ccccc3C)cc2)C1=O | 3.0 | . | -2.9% | -4.4% | . | -1.0%
CCCCCNC(=O)c1c[nH]c2ccc(S(=O)(=O)N3CCC4(CC3)OCCO4)cc2c1=O | -3.1 | -8.9% | 15.8µM* | ? | 5.6% | -0.2%
CCOc1cc(C=C(C#N)C#N)ccc1Oc1ccc([N+](=O)[O-])cn1 | -5.5 | 3.6% | -2.0% | -45.0% | -1.8% | -3.7%
O=C(Cn1c(=O)n(Cc2ccc(Cl)cc2)c(=O)c2cccnc21)Nc1ccccc1C(F)(F)F | -3.8 | . | -0.5% | 25.0% | . | -2.3%
O=C(NCc1ccncc1)C(=O)N1CCN(C(=O)c2cc3ccccc3[nH]2)CC1 | -10.9 | . | . | . | . | .
CN(C)S(=O)(=O)N1CCC(Oc2cccc(C(=O)NCCC3=CCCCC3)c2)CC1 | -9.1 | 8.2% | 25.1µM* | -5.0% | -1.7% | 9.7%
CCC(C)NC(=O)c1cn(-c2cccc(C)n2)cn1 (stereo not given) | -3.3 | 0.7% | 31.6µM* | 20.8% | 1.6% | 5.3%
O=C(O)c1ccc(-c2nc(-c3cccc(C(F)(F)F)c3)cs2)cc1 | -2.4 | -2.1% | 3.5% | 6.0% | 0.3% | -8.8%
O=C(Nc1ccc(-c2nc3cc(Cl)ccc3o2)cc1)c1cc(Br)ccc1Cl | -12.5 | . | 28.2µM* | 19.2% | . | -15.1%
